Source: PubChem
Rows were chosen to be rich in hits. Some 7% of all compounds tested hit in one or more screens of this group.
BAZ2B block: BAZ2B (human) inhibition | AlphaScreen BAZ2B-H3K14Ac peptide displacement | Potency, µM (titrated, usually from 114 µM), inactives show top-dose activity change, negative = inhibition, most hits filed as inhibitors | 4.4% of 360,000 active | AID 504333; further: potency means the concentration at half of the fitted maximal effect; on the % scale 0 is the no-effect control and ±100 the full control effect; nearly all actives have a fitted effect of over 60% in size
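Complex of BAZ2B and biotin-H3K14Ac (50 nM apiece) forms over 30 min at RT, then faces library compounds up to 110 uM for another 30 min; AlphaScreen beads added, 20 min dark incubation, luminescence read.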
HP1b binding inh: HP1-beta chromodomain-methylated histone interaction inhibition; AlphaScreen HP1-beta / biotin-H3K9me3 peptide binding; Potency, µM (top dose mostly 114 µM), inactives show at the highest dose activity change, negative = inhibition, most hits filed as inhibitors; 0.56% of 390,000 active; AID 540317; further: potency means the concentration at half of the fitted maximal effect; nearly all actives have a fitted effect of over 70% in size
Target sequence (P83916 whole entry, looked up): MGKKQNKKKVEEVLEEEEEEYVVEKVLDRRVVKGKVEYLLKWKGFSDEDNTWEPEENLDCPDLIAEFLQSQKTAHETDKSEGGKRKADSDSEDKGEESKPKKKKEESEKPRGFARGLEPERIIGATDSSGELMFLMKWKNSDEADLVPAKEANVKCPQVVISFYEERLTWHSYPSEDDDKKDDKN
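Compound inhibition of the preformed complex between 50 nM HP1-beta and 50 nM biotinylated H3K9me3 peptide was read by AlphaScreen. Buffer was PBS pH 7.4 with 0.01% Tween-20. Incubations ran 30 min at room temperature, with 10 ug/mL donor/acceptor beads.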
JMJD2A Tudor inh: blocks the human JMJD2A Tudor domain. O75164. AlphaScreen JMJD2A-Tudor / H3K4me3 peptide binding. Potency, µM (highest dose often 114 µM), for inactives: at the top dose activity change, negative = inhibition, hits mostly inhibitors. 4.4% of 390,000 active. AID 504339; further: potency means the concentration at half of the fitted maximal effect; on the % scale 0 is the no-effect control and ±100 the full control effect; nearly all actives have a fitted effect of over 50% in size
PLK1 PBD inh: blocks phosphopeptide binding to human PLK1 polo-box domain. Potency, µM, for the others: max response, negative = inhibition, actives largely listed as inhibitors. 2.8% of 360,000 active. Plk1 PBD binding of FITC phosphopeptide, fluorescence polarization. P53350; further: potency means the concentration at half of the fitted maximal effect; series mostly up to about 57 µM; on the % scale 0 is the no-effect control and ±100 the full control effect; nearly all actives have a fitted effect of over 65% in size
GCN5L2 inh: GCN5L2 (KAT2A) acetyltransferase inhibition. Q92830. GCN5L2 HAT assay, ThioGlo1 CoA-SH fluorescence. Potency, µM (highest dose often 58.9 µM), without a hit: at the top dose activity change, negative = inhibition, actives largely listed as inhibitors. 0.21% of 390,000 active. AID 504327; further: potency means the concentration at half of the fitted maximal effect; on the % scale 0 is the no-effect control and ±100 the full control effect
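qHTS, 1536-well. 20nM enzyme, pH 7.5 HEPES/EDTA/Tween-20 buffer; 15 min compound preinc., RT. Start: 75uM H3(1-25), 70uM AcCoA, 50uM ThioGlo1. Read Ex340/Em540 at t=0 (autofluorescence flag) and t=20 min.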
PI5P4Ka inh: blocks human PI5P4K alpha kinase activity; PI5P4Kalpha enzyme, ADP-Glo luminescence, 60 min; stronger effect = lower value; P48426; 1.2% of 330,000 active; max response, %; active means max response of -50% or lower; inconclusive means between -30% and -50%; inactive means -30% or higher; further: value at the top dose of about 77 µM; on the % scale 0 is the no-effect control and ±100 the full control effect
Target sequence (P48426 whole entry, looked up): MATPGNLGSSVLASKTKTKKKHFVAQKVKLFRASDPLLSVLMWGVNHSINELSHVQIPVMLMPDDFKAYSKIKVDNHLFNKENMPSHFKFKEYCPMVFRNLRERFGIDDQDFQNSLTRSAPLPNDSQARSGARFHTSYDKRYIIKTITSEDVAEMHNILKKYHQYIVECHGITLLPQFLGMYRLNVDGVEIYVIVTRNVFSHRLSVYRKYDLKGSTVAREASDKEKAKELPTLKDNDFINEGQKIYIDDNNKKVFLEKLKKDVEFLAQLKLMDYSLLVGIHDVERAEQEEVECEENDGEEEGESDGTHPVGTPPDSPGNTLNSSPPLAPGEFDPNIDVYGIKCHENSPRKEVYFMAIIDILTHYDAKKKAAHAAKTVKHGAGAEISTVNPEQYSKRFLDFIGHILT
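Human PI5P4Kalpha with substrate in 0.038 M HEPES pH 7.4, 0.28 mM EGTA, 0.1% CHAPS, 5% DMSO; reaction started with 5 microM ATP (final), 60 min at room temperature. ADP formed read by ADP-Glo luminescence.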
* hit, by the source's call; ? = inconclusive; nt = not tested or not shown; ! = not confirmed by another sample; [ ] = dose if it differs, or a comment. Unless noted, the call rests on the fitted dose curve; in most records, active means well fitted curve in the direction sought with a large enough effect; inconclusive means small, poorly fitted or top-dose-only effect, or another doubt; inactive means no such curve, though single readings can be large; an effect the other way counts as inactive or inconclusive.

SMILES	BAZ2B block	HP1b binding inh	JMJD2A Tudor inh	PLK1 PBD inh	GCN5L2 inh	PI5P4Ka inh
COc1cccc(C2=CC(c3ccccc3)n3ncnc3N2)c1 (stereo not drawn)	56µM*	nt	nt	nt	-1%	nt
O=S(=O)(NC1CC2CCC1C2)c1ccc(Br)s1 (stereo not drawn)	16%	-7%	-31%[11.4 µM]	3.4µM*	-16%	?
CCC(=O)Nc1ccc2c(c1)OC[C@@H](C)N(Cc1cccc(F)c1)C[C@@H](C)[C@@H](OC)CN(C)C2=O	nt	nt	nt	-10%	nt	0
O=C(N/N=C/c1ccc([N+](=O)[O-])o1)c1ccccc1NS(=O)(=O)c1cccs1	-25%	44%	?	?	-4%	-57*
COc1cc(C(=O)N/N=C(\C)c2ccc(NC(=O)Cc3ccccc3)cc2)ccc1O	-15%	51%	-13%	-8%	-1%	8
COc1ccc2cc1Oc1ccc(cc1)CC1c3c(cc4c(c3Oc3cc5c(cc3OC)CCN(C)C5C2)OCO4)CCN1C (stereo not drawn)	nt	nt	nt	nt	-9%	nt
CCN(CC)S(=O)(=O)c1ccc2c(c1)nc(-c1ccccn1)n2C	4%	2%	32µM*	-18%	-3%	-10
COc1cccc(/C=C2\SC(=O)NC2=O)c1OCc1ccc(C(=O)O)cc1	-26%	27%	-4%	?	-3%	-87*
CC(=O)OCCCNc1cc(Sc2ccc(C)cc2)c2nonc2c1[N+](=O)[O-]	7%	?	?	?	43%	-3
N#CCCn1cc(C(=O)Nc2ccc(C(=O)O)cc2)c(-c2cccs2)n1	-6%	18%	16µM*	6µM*	-2%	?
CCNC(=S)Nc1ccc2c(c1)c(=O)n(C)n2CC=C(C)C	nt	nt	nt	21µM*	nt	-6
COc1ccc(CNc2oc(COc3cccc(C)c3)nc2C#N)cc1	14µM*	?	?	nt	-9%	nt
C[C@@H]1CN([C@H](C)CO)C(=O)CCCn2cc(nn2)CO[C@H]1CN(C)C(=O)Nc1ccccc1F	nt	nt	nt	-9%	nt	-8
OCC1(CO)COC2(CCCC2)N1	4%	-6%	16µM*	-7%	-5%	nt
Cc1ccc(S(=O)(=O)NN2C(=O)/C(=C\c3ccc(Cl)cc3)SC2=S)cc1	-27%	-20%	-28%	27µM*	-2%	-24
O=C(CNC(=O)c1ccccc1)OC(Cc1ccccc1)C(=O)Nc1cc(C(F)(F)F)ccc1Cl (stereo not drawn)	nt	nt	-5%	nt	nt	nt
Cc1ccc(CCNC(=O)CCCn2nc(C)c3c(C)n(-c4ccc(C)cc4)nc3c2=O)cc1	-29%	42%	-19%	-3%	3%	4
COc1cc([N+](=O)[O-])cc(/C=N/NC(=O)CSc2nnc(-c3ccccc3)n2C)c1O	-3%	25%	?	1%	?	2
Nc1c(C=C2C=CC(=O)C=C2)c(=O)nc2sc(CC(=O)N3CCCC3)nn12	-11%	67%	-7%	-3%	-14%	-13
Cc1ccccc1N1CCN(C(=O)c2ccccc2NC(=O)c2ccccc2C(=O)O)CC1	-19%	?	-22%[11.4 µM]	30µM*	12%	2
Cc1ccc(S(=O)(=O)N2CCCC2C(=O)Nc2ccc(Br)cc2)cc1 (stereo not drawn)	7%	64%	0%	nt	-8%	nt
Nc1c(C(=O)NCc2ccco2)sc2nc3c(cc12)C(=O)CCC3	?	-3%	56µM*	?	-27%	nt
CN(Cc1ccccc1)C(=O)C1CCN(S(=O)(=O)c2cccc3nsnc23)CC1	-21%	1%	14µM*	3.4µM*	1%	2
CCOC(=O)C1CCCCN1Cc1ccc(-c2ccccc2)cc1 (stereo not drawn)	9%	-9%	20µM*	-1%	-4%	6
c1ccc(-c2noc(CN3CCN(c4ccccc4)CC3)n2)cc1	11%	59%	-13%	-10%	-5%	3
SMILES	BAZ2B block	HP1b binding inh	JMJD2A Tudor inh	PLK1 PBD inh	GCN5L2 inh	PI5P4Ka inh
O=C(Cc1nnc(-c2nc3ccccc3[nH]2)o1)Nc1cc(C(F)(F)F)ccc1Cl	nt	nt	-10%	nt	nt	nt
CCn1nc(C)cc1C(=O)Sc1ccc(C)cc1	22%	25%	22%	-25%	-1%	1
CCNC(=S)N/N=C1\C(=O)c2cccc3cccc1c23	-10%	-2%	-17%	-6%	-1%	-1
Cc1ccsc1/C=N/NC(=O)c1ccc(-n2cccc2)cc1	-19%	2%	-13%	4%	0%	?
COc1ccc2c(c1)[N+](C)(C)C(C)(C)C=C2C	-22%	?	18µM*	-25%	-2%	-14
CCOC(=O)c1cc(S(=O)(=O)N2CCN(c3ccccc3OC)CC2)cn1C	?	16%	-27%	-13%	-8%	-6
CC(=O)Oc1cccc(N2C(=O)C3C4C=CC(C4=C(C)C)C3C2=O)c1 (stereo not drawn)	-5%	?	?	17µM*	-4%	-22
CCn1nc([N+](=O)[O-])c(C(C#N)c2nc3cc(C(F)(F)F)ccc3s2)c(Cl)c1=O (stereo not drawn)	11µM*	22µM*	28µM*	24µM*	?	nt
CN(C)CCNC(=O)CNC(=S)N(CCCN1CCOCC1)Cc1cccs1	-3%	18%	-10%	-6%	12%	-6
Cc1ccc(S(=O)(=O)CCC(=O)Nc2ccc(OC(F)(F)F)cc2)cc1	11%[57.1 µM]	31%	0%	nt	0%	nt
O=C(CNC(=O)c1ccc([N+](=O)[O-])cc1)OC(C(=O)Nc1cc(C(F)(F)F)ccc1Cl)c1ccccc1 (stereo not drawn)	nt	nt	-22%	nt	nt	nt
Cc1ccc(NC(=O)C(=O)NCC(c2cccnc2)N2CCc3ccccc3C2)cc1 (stereo not drawn)	-14%	18%	-21%	nt	0%	nt
C(=N\N1CCN(Cc2ccccc2)CC1)/c1ccc(-c2ccccc2)cc1	-12%	20%	-22%	-4%	13%	7
Fc1ccccc1N1CCN(C2CCCN(Cc3ccccc3C(F)(F)F)C2)CC1 (stereo not drawn)	-12%	16%	-18%	2%	0%	10
CC(C)c1nnc(N2C(=O)C(O)=C(C(=O)c3cccs3)C2c2ccccc2)s1 (stereo not drawn)	79µM*	8%	-28%	?	-13%	-28
COc1ccc([C@H]2Sc3ccccc3N(CCN(C)C)C(=O)[C@H]2OC(C)=O)cc1	nt	nt	nt	nt	1%[21.4 µM]	nt
CC(=Nc1ccc(C)cc1C)c1sc2ccccc2c1O	?	20%	56µM*	-13%	-12%	1
O=C(CSc1ncccc1C(=O)O)Nc1ccc2c(c1)OCCO2	-33%	19%	-16%	-7%	-2%	-52*
COc1ccc2[nH]c3c(=S)nc[nH]c3c2c1	-31%	-21%	1.6µM*	-21%	?	-28
O=C1c2ccccc2C(=O)c2c1cccc2N1CCCC1	5µM*	?	5µM*	-3%	-13%	-6
O=C(CNc1ccc(Cl)c(C(F)(F)F)c1)N1CCN(S(=O)(=O)c2ccccc2)CC1	nt	-33%	79µM*	-7%	nt	-2
